SMILES strings stand for the structures. The panel holds about 83,000 compounds, 20% with a hit somewhere; the sample as a whole holds those more often.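 The test compound was applied at a single concentration to cells in 96-well plates for 48 hours, and percent growth was recorded.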 Unmarked numbers belong to inactive results. The source made the active and inactive calls. How the source made its calls: active means growth percent below 10; inactive means the rest.

Common to all, as to experiment: NCI-60 one-dose screen, 48 h (100 = growth as untreated, 0 = no growth, -100 = all killed)
Holding throughout (details): 10 µM

Experiment [1] relates to SR leukemia.
For experiment [2], the system named is RPMI-8226 leukemia.
In experiment [3] the test system is OVCAR-8 ovarian.
Experiment [4] deals with OVCAR-5 ovarian.
Experiment [5] has as its system OVCAR-4 ovarian.
In experiment [6] the test system is SK-OV-3 ovarian.
Experiment [7] deals with IGROV1 ovarian.
In experiment [8] the test system is OVCAR-3 ovarian.
The subject of experiment [9] is HS 578T breast.
The test system of experiment [10] is NCI/ADR-RES ovarian.
The test system of experiment [11] is T-47D breast.
Experiment [12] relates to BT-549 breast.
For experiment [13], the system named is SW-620 colon.
For experiment [14], the system named is MCF7 breast.
Experiment [15] relates to HCT-116 colon.
Experiment [16] concerns HCC-2998 colon.
Experiment [17] deals with KM12 colon.
For experiment [18], the system named is MDA-MB-435 melanoma.

For `CC(C)/C(=N/O)c1ccccc1`, the growth in [1] is 107%; in [2] it was 111%; in experiment [3] it was 110%; in experiment [4], 103%; in experiment [5], 111%; in experiment [6], 122%. The growth is 118% in experiment [7]; 130% in [8]; 118% in [9]; 107% in [10]; 114% in [11]; 111% in experiment [12]. The growth in experiment [13] is 114%; in experiment [14], 107%; in [15], 109%; in experiment [16] it was 106%; in experiment [17] it was 117%.
For `N#Cc1cnc2ccc(NCc3cnc[nH]3)cc2c1Nc1ccc(F)c(Cl)c1`, the growth in experiment [1] was 66.1%; in experiment [2], 83.2%; in experiment [3], 46.6%; in experiment [4], 82.7%; in [5], 42.9%; in experiment [6], 39.9%. The growth in [7] was 22.4%; in [8] it was 49.7%; in [9], 90.9%; in [10], 98.7%; in experiment [11], 57.2%; in [12], 74.2%. Besides, the growth in experiment [13] was 71.7%; in experiment [14], 91.9%; in [15], 56.1%; in [16], 91.4%; in experiment [17], 84.2%.
`CC(=O)Oc1c(C)c(C)c2c(c1C)CCC(C)(CC(=O)OCCCCCCCCCCC[P+](c1ccccc1)(c1ccccc1)c1ccccc1)O2` (stereo unspecified): the growth is -34.7% (active) in experiment [1]; -49.8% (active) in experiment [2]; -44.1% (active) in experiment [3]; -37.4% (active) in experiment [4]; -83.2% (active) in [5]; -18.4% (active) in experiment [6]. The growth in experiment [7] was -46.2% (active); in experiment [8], -90.5% (active); in experiment [9], -35.2% (active); in [10], -42.5% (active); in [11], -64.1% (active); in experiment [12], -91.4% (active). The growth is -68.2% (active) in experiment [13]; -87.2% (active) in experiment [14]; -95.6% (active) in experiment [15]; -61% (active) in [16]; -71.3% (active) in experiment [17].
As to `CCCc1c(CC)c(=N)c2ccccc2n1C`, the growth in experiment [1] was -27.5% (active); in [2], -17% (active); in experiment [3], 76.1%; in experiment [4] it was 100%; in experiment [5], 79.7%; in [6] it was 91.3%. Further, the growth was 82.8% in experiment [7]; 85% in experiment [8]; 76.5% in experiment [9]; 78.6% in experiment [10]; 73% in experiment [11]; 81.8% in [12]. Further, the growth is 57.8% in experiment [13], 32% in experiment [14], 27.7% in experiment [15] and 15.5% in experiment [16].
For `CCCC(C)c1ccc(OCCCCCCN2CCNCC2)cc1` (stereo unspecified), the growth in experiment [1] is -24.7% (active); in experiment [2], -9.35% (active); in experiment [3], 36.8%; in experiment [4], 80.8%; in experiment [5] it was 62.2%; in [6], 87%. Also, the growth was 64.7% in experiment [7]; 62.6% in experiment [8]; 68.1% in [9]; 54.3% in experiment [10]; -12.7% (active) in experiment [11]; 76.5% in [12]. The growth in experiment [13] was -16.6% (active); in [14] it was -23.2% (active); in [15], -6% (active); in experiment [16], -71.4% (active); in [17] it was 15.1%.
Turning to `C=CCOc1ccc2c(c1)CC=C1[C@@H]2CC[C@]2(C)C(=O)/C(=N/O)C[C@@H]12`, the growth in experiment [1] was 23.9%; in experiment [2], 40.6%; in [3] it was 91.2%; in [4], 50.6%; in [5], 73.3%; in [6], 121%. Moreover, the growth is 97.1% in experiment [7]; 108% in experiment [8]; 99.2% in experiment [9]; 83.1% in [10]; 87.8% in [11]; 89.1% in experiment [12]. Besides, the growth in experiment [18] is 72.6%; in experiment [13] it was 79.6%; in experiment [15], 66.8%; in experiment [17] it was 57.9%.
In the case of `O=C(O)c1cc(C(F)(F)F)cc(C(F)(F)F)c1`, the growth is 85.3% in experiment [1]; 104% in experiment [2]; 106% in experiment [3]; 107% in experiment [4]; 108% in [5]; 112% in experiment [6]. For the same compound, the growth was 114% in experiment [7]; 107% in [8]; 109% in [9]; 107% in [10]; 104% in experiment [11]; 105% in experiment [12]. Further, the growth in experiment [18] is 104%; in experiment [14] it was 101%; in experiment [15], 99.8%; in experiment [16], 103%; in experiment [17], 105%.
For `COc1cccc2c1O/C(=C\c1ncc([N+](=O)[O-])n1C)C2=O`, the growth in [1] was 6.35% (active); in experiment [2], -8.69% (active); in experiment [3] it was -23.3% (active); in [4], -9.04% (active); in experiment [5], 7.16% (active); in experiment [6] it was -16.6% (active). Besides, the growth in experiment [7] was -17.7% (active); in experiment [8], -3.72% (active); in experiment [9] it was -24.3% (active); in experiment [10] it was -3.54% (active); in experiment [11], 97.5%; in [12], -63.6% (active). In addition, the growth is -20% (active) in experiment [13]; 3.84% (active) in [14]; -53.2% (active) in experiment [15]; -54.9% (active) in experiment [16]; -50.6% (active) in experiment [17].
Regarding `CCCCOCCOCCOCc1cc2c(cc1Br)OCO2`, the growth in experiment [1] is 100%; in experiment [2] it was 99.2%; in experiment [3] it was 97.8%; in experiment [4], 95.5%; in experiment [5], 105%; in experiment [6], 96.5%. The growth in [7] was 89.6%; in experiment [8], 111%; in experiment [9], 108%; in experiment [10] it was 111%; in [11] it was 88%; in experiment [12] it was 110%. The growth is 100% in [13]; 90.2% in experiment [14]; 94.9% in [15]; 108% in experiment [16]; 97.7% in experiment [17].

The values are drawn from PubChem BioAssay (NCI).
